From PubChem BioAssay (EPA / NIEHS)
Several values for one entry are separate records, joined by “and”; a condition that tells them apart may be missing. Identical values can stand only once. Inconclusive results are not listed. More than one record can exist for a structure, and the calls need not agree. Activity calls are given as the source filed them. The calls were made as follows: active = hit-call score of the fitted dose curve at least 0.9, where 1 is the maximum; inconclusive = response in the unintended direction; inactive = score below 0.9.

Tests used:
[1] = target: human CYP2A6, CYP2A6 (gene 1548) (UniProt P11509); assay: NVS_ADME_hCYP2A6: NovaScreen (NVS) CYP450-related Enzyme Activity (ADME) Assay for human CYP2A6 (AID 2283099)
In short: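 Loss of fluorescence signal relative to acetonitrile vehicle reported CYP2A6 inhibition in a cell-free system using insect-cell-derived enzyme. Readings were taken at 0.5 h; top concentration in follow-up dose series was 20 uM.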

[2] = target: human CYP1A1, CYP1A1 (gene 1543) (UniProt P04798); assay: NVS_ADME_hCYP1A1: NovaScreen (NVS) CYP450-related Enzyme Activity (ADME) Assay for human CYP1A1 (AID 2283100)
In short: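 Inhibition of recombinant CYP1A1 turnover was assessed fluorometrically in a biochemical format 1 h after compound exposure. Testing began at 10 uM in duplicate and progressed to concentration series reaching 20 uM, with on-plate positive and negative controls.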

[3] = target: human CYP2B6, CYP2B6 (gene 1555) (UniProt P20813); assay: NVS_ADME_hCYP2B6: NovaScreen (NVS) CYP450-related Enzyme Activity (ADME) Assay for human CYP2B6 (AID 2283101)
In short: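 Compounds were first screened in duplicate at 10 uM against recombinant enzyme, with the fluorescent product measured after 1 hour. Active compounds were retested over a concentration series. Loss of fluorescence versus acetonitrile control was scored as reduced enzyme activity.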

[4] = target: human CYP1A2, CYP1A2 (gene 1544) (UniProt P05177); assay: NVS_ADME_hCYP1A2: NovaScreen (NVS) CYP450-related Enzyme Activity (ADME) Assay for human CYP1A2 (AID 2283102);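 as to AC50: fluorescence from turnover of a fluorogenic substrate by recombinant insect-cell CYP1A2; potency for inhibition since loss of fluorescence marks reduced CYP1A2 activity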
In short: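 Inhibition scored as decrease in fluorescent product versus acetonitrile negative control. Enzyme: insect-cell recombinant human CYP1A2, substrate-specific, cell-free. Reading at 0.5 h; 10 uM duplicate initial screen with positive and negative controls on every plate.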

[5] = target: human CYP2J2, CYP2J2 (gene 1573) (UniProt P51589); assay: NVS_ADME_hCYP2J2: NovaScreen (NVS) CYP450-related Enzyme Activity (ADME) Assay for human CYP2J2 (AID 2283106)
In short: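 Chemicals were first tested at 10 uM in duplicate, and hits meeting criteria such as 30% inhibition were run in singleton concentration series with a 20 uM top concentration. Enzyme activity of recombinant CYP2J2 was measured by fluorescence after 1 h, relative to acetonitrile.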

Sequence of human CYP1A1, CYP1A1 (gene 1543) (P04798 whole entry, looked up): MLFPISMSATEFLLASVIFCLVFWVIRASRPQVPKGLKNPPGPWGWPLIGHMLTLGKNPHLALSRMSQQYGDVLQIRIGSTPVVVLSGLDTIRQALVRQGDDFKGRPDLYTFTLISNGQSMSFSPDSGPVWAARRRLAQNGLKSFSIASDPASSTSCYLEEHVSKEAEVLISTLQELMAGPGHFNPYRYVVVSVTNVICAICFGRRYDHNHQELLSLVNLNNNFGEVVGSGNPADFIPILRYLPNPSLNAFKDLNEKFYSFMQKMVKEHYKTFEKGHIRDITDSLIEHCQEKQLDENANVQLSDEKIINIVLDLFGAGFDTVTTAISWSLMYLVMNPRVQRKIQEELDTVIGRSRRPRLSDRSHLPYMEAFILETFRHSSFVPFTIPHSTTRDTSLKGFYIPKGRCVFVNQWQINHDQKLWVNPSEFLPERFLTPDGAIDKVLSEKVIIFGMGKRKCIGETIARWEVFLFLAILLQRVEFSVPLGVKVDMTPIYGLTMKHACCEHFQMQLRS
Sequence of human CYP2A6, CYP2A6 (gene 1548) (P11509 whole entry, looked up): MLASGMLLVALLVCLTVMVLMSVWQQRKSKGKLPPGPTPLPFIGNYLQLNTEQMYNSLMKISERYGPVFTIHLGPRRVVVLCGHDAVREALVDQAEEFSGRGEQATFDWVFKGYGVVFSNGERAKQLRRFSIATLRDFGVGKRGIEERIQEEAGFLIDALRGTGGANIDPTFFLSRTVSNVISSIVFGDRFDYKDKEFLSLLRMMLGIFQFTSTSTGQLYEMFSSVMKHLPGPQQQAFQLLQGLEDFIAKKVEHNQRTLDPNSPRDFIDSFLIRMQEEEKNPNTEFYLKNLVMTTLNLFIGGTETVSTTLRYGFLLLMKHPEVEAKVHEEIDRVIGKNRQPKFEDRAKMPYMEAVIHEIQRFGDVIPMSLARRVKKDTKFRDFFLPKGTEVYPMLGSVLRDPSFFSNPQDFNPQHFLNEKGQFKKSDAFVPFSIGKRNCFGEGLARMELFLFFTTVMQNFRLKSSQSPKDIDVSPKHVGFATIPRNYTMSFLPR
Sequence of human CYP1A2, CYP1A2 (gene 1544) (P05177 whole entry, looked up): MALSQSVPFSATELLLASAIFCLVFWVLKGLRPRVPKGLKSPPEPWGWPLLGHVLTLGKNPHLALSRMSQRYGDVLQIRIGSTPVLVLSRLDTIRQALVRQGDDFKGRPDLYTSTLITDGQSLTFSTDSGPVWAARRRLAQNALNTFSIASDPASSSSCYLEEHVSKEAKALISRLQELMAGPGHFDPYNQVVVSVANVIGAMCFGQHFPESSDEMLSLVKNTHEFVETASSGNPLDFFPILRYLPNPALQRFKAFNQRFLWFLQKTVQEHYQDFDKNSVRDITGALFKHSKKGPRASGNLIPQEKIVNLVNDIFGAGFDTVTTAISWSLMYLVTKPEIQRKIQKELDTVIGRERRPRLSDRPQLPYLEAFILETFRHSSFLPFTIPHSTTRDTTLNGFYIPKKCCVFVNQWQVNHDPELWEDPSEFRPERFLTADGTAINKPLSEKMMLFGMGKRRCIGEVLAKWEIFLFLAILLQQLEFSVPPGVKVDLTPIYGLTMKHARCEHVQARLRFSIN
Sequence of human CYP2B6, CYP2B6 (gene 1555) (P20813 whole entry, looked up): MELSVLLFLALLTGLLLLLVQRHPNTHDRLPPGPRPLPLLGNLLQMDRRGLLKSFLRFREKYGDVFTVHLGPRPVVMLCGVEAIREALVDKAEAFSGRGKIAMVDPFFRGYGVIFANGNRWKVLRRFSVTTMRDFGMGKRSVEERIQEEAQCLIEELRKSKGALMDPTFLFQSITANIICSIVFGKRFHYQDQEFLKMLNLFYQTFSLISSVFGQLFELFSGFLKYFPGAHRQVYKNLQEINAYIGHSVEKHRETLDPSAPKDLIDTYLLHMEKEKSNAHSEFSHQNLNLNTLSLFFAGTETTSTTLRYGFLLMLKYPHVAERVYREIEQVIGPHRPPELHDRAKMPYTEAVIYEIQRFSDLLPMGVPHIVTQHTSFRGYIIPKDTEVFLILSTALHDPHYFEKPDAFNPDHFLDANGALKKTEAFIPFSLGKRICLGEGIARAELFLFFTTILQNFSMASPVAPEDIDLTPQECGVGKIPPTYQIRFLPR
Sequence of human CYP2J2, CYP2J2 (gene 1573) (P51589 whole entry, looked up): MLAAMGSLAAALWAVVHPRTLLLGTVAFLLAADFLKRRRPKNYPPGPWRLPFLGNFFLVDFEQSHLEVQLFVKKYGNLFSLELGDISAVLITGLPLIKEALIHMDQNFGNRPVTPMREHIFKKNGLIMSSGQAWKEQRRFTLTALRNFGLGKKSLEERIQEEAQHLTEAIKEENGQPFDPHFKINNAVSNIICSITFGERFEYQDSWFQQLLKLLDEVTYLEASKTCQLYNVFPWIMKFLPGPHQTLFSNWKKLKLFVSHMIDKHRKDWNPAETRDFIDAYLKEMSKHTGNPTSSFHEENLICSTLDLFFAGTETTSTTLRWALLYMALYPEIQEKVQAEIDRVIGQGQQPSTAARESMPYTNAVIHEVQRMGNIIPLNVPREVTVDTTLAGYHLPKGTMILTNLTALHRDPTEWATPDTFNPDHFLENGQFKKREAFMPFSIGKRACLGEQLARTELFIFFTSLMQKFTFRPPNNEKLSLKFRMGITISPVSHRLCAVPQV

Row | Structure (SMILES) | outcome [1] | AC50 [2] | AC50 [3] | AC50 [4] | outcome [4] | AC50 [5]
1 | COc1cc(-c2ccc(N)c(OC)c2)ccc1N | inactive | 3.13 µM (active) and 3.48 µM (active) | 6.76 µM (active) and 3.92 µM (active) | 1.27 µM (active) | inactive | –
2 | COP(=S)(OC)Oc1ccc(Sc2ccc(OP(=S)(OC)OC)cc2)cc1 | – | – | – | – | – | 3.3 µM (active)
